{"source": "PubChem BioAssay (NCI)", "note": "About 83,000 compounds went through this panel and 20% of them were active in at least one assay; those are over-represented in the sample as a whole.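 The test compound was applied at a single concentration to cells in 96-well plates for 48 hours, and percent growth was recorded.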 Unmarked numbers belong to inactive results. Calls of active or inactive are those of the source."}
{"tested_on": "SNB-75 CNS", "assay": "NCI-60 one-dose screen, 48 h (100 = growth as untreated, 0 = no growth, -100 = all killed)", "conditions": "10 µM unless noted", "experimental": "Growth inhibition of the SNB-75 human tumor cell line is measured as a screen for anti-cancer activity. Cells are grown in 96 well plates and exposed to the test compound for 48 hours. Compounds are tested at a single concentration, which is 10^-5 M for most compounds. The reported endpoint is percent growth (GI% or GIPRCNT), where numbers from 0 - 100% represent growth inhibition, and numbers from -100% - 0 represent cell death. For example, a value of 40 represents 60% growth inhibition. A value of 0 means no net growth occurred over the course of the experiment. A value of -40 indicates 40% of cells at the beginning of the experiment died by the end of the experiment. A value of -100 means all cells are dead at the end of the experiment.\nNCI-60 Human Tumor Cell Lines Screen was performed using the standard one-dose NCI protocol, which is described in more detail at https://dtp.cancer.gov/discovery_development/nci-60/default.htm.\nCompounds with GIPRCNT values below 10 were considered active. Activity score was based on GIPRCNT using the following formula: […]\nScore is 0 for GIPRCNT values of 100 or above, 50 for GIPRCNT values of 0, and 100 for GIPRCNT values of -100."}
{"smiles": "CC1(C)CN(CCNc2nccc(-c3c(-c4cccc(O)c4)nc4sccn34)n2)S(=O)(=O)N1", "growth": "30.5%"}
{"smiles": "O=S1(=O)NCCN1CCNc1nccc(-c2c(-c3cccc(O)c3)nc3sccn23)n1", "growth": "73.3%"}
{"smiles": "O=C(CSc1nnc(Cc2ccccc2Nc2c(Cl)cccc2Cl)n1-c1ccccc1)N1N=C(c2ccc3ccccc3c2)CC1c1ccc(Cl)cc1", "note": "(stereo not given)", "growth": "81%"}
{"smiles": "O=C1c2cccc3cccc(c23)C(=O)N1CCCCCCCCCCN1C(=O)c2cccc3cccc(c23)C1=O", "growth": "80.8%"}
{"smiles": "CC[C@H](C)[C@H](N)C(=O)O", "growth": "99.1%"}
{"smiles": "O=[N+]([O-])c1ccc(N/N=C\\c2ccc(O)cc2O)nc1", "growth": "53.6%"}
{"smiles": "O=C(O)c1ccccc1Oc1cc(-c2ccco2)nc(OCCN2CCOCC2)n1", "growth": "92.4%"}
{"smiles": "Cn1cnc([N+](=O)[O-])c1S(=O)(=O)Oc1ccccc1", "growth": "103%"}
{"smiles": "O=C(CCCCCCN1CC(=O)N2[C@@H](c3ccc(Cl)c(Cl)c3)c3[nH]c4ccccc4c3C[C@H]2C1=O)NO", "growth": "6.3% (active)"}
{"smiles": "Cc1cc(-c2ccccc2)on1", "growth": "99.2%"}
{"smiles": "CC1(C)OC2OC3C(CN)OC(c4ccccc4)OC3C2O1", "note": "(stereo not given)", "growth": "92.4%"}
{"smiles": "CCCCCc1c(C)[nH]c(/C=C2\\N=C(c3ccc[nH]3)C=C2Oc2ccc(OC)cc2)c1C", "growth": "-91.6% [100 µM] (active)"}
{"smiles": "CCNC(=O)c1ccc2c(c1)nc(-c1ccc(Cl)cc1)n2-c1cc(C(C)(C)C)[nH]n1", "growth": "34.2%"}
{"smiles": "CC(=O)NC1C(O[C@H]2C[C@H]3[C@@H]4CC=C5C[C@@H](O)CC[C@]5(C)[C@H]4CC[C@]3(C)[C@H]2[C@H](C)C(=O)CCC(C)C)OCC(O)C1O", "note": "(stereo not given in full)", "growth": "37.8%"}
{"smiles": "O=C(O)CSc1ccc(NCc2oc(CO)cc(=O)c2O)cc1", "growth": "87%"}
{"smiles": "COc1ccccc1/C=N\\Nc1ccc([N+](=O)[O-])cn1", "growth": "110%"}
{"smiles": "Clc1ccccc1CNc1c2ccccc2nc2ccccc12", "growth": "43.1%"}
{"smiles": "Fc1ccc(-c2nc(-c3ccc(-c4nc5ccc(F)cc5[nH]4)cc3)no2)cc1", "growth": "57.6%"}
{"smiles": "CC(C)CC1NC(=O)C(CC(C)C)N(CO)C1=O", "note": "(stereo not given)", "growth": "93.4%"}
{"smiles": "COc1cc(-c2nn(C(=O)NCCN3CCN(C)CC3)cc2-c2ccncc2)ccc1Cl", "growth": "42.3%"}
{"smiles": "O=C1/C(=C/N2N=C(c3ccc(Cl)cc3)CC2c2ccccc2O)SC(=S)N1c1cccc(C(F)(F)F)c1", "note": "(stereo not given)", "growth": "38.4%"}
{"smiles": "O=c1c2cc(Br)cc(Br)c2nc(-c2ccc(Cl)cc2)n1/N=C/c1cccc(F)c1", "growth": "-0.938% (active)"}
{"smiles": "CCN(CC)c1ccc(/C=N/N=C(N)N)cc1", "growth": "40.2%"}
{"smiles": "CCN(CC)c1ccc(/C=N/NC(=O)c2ccc(S(C)(=O)=O)cc2)c(O)c1", "growth": "55.2%"}
{"smiles": "COc1cnc2c(c1)C(=O)c1c-2n(CCCNC(C)C)c(=O)c2cc(Cl)ccc12", "growth": "10.4%"}
{"smiles": "Nc1c(C(=O)Nc2ccccc2)sc2nc3c(cc12)C(=O)CCC3", "growth": "12.4%"}
{"smiles": "CN1C(=O)C(C(=O)/C=C/c2ccccc2C(=O)O)C(=O)N(C)C1=O", "growth": "86.7%"}
{"smiles": "O=C(N/N=C/c1ccccc1O)c1ccncc1", "growth": "86.2%"}
{"smiles": "Cc1ccccc1C1CC(=O)c2ccccc2C1C", "note": "(stereo not given)", "growth": "85%"}
{"smiles": "COc1cc(OC)c(C(=O)/C=C/c2cccc(OC(C)=O)c2)cc1CC=C(C)C", "growth": "77.5%"}
{"smiles": "CCSCC1CC(O)(c2ccccc2)C(c2ccccc2)C(c2ccc(F)cc2)O1", "note": "(stereo not given)", "growth": "-14% (active)"}
{"smiles": "CC(C)(C)[Si](C)(C)OC1[C@@H](O[Si](C)(C)C(C)(C)C)[C@@H](CNC(=O)NC(=O)NC(=O)CI)O[C@H]1n1cnc2c(NC(=O)Nc3ccccc3)ncnc21", "note": "(stereo not given in full)", "growth": "68.1%"}
{"smiles": "CCCCCCCC/C=C/CCCCCCCC1=NC(C)(C)CN1c1ccccc1", "growth": "90%"}
{"smiles": "COc1ccc(-c2cc(C(=O)Nc3ccc(C)cc3)nc3[nH]c(=O)sc23)cc1", "growth": "102%"}
{"smiles": "O=C(/C=C/c1ccco1)c1ccccc1O", "growth": "108%"}
{"smiles": "COC1(OC)C2(Cl)CCC1(Cl)C(Cl)=C2Cl", "growth": "95.6%"}
{"smiles": "CNC(=O)c1c(NC(=O)c2cccc(C(F)(F)F)c2)sc2c1CCC(=O)C2", "growth": "-7.71% (active)"}
{"smiles": "Cc1ccc([C@H]2c3[nH]c4ccccc4c3C[C@H]3C(=O)N(CCCCCCC(=O)NO)CC(=O)N23)cc1", "growth": "-7.38% (active)"}
{"smiles": "O/N=C/c1ccncc1", "growth": "96.2%"}
{"smiles": "CC1OC(n2c3ccccc3c3c4c(c5c6ccccc6[nH]c5c32)C(=O)N(CCN2CCOCC2)C4=O)CC(O)C1O", "note": "(stereo not given)", "growth": "5.86% (active)"}
